Data as given in PubChem BioAssay (NCI).
Compounds without any hit were thinned out: in the full panel of roughly 83,000, 20% have a hit.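 A percent growth of 40 corresponds to 60% growth inhibition; 0 means no net growth; -100 means all cells died. Active threshold: below 10.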 Values without a mark were called inactive. Calls of active or inactive are those of the source.

Tests used:
Test in all cases: NCI-60 one-dose screen, 48 h (100 = growth as untreated, 0 = no growth, -100 = all killed)
Settings in all cases: 10 µM
[1] = system: NCI-H23 lung
[2] = system: NCI-H226 lung
[3] = system: HOP-62 NSCLC
[4] = system: NCI-H460 lung
[5] = system: NCI-H522 lung
[6] = system: A549/ATCC NSCLC
[7] = system: 786-0 renal
[8] = system: COLO 205 colon
[9] = system: DU-145 prostate
[10] = system: K-562 leukemia
[11] = system: MALME-3M melanoma
[12] = system: MDA-MB-231 breast
[13] = system: RXF 393 renal
[14] = system: SF-268 CNS
[15] = system: SF-295 CNS
[16] = system: SF-539 CNS
[17] = system: UACC-257 melanoma
[18] = system: M14 melanoma
[19] = system: HOP-92 NSCLC

Row | SMILES | growth [1] | growth [2] | growth [3] | growth [4] | growth [5] | growth [6] | growth [7] | growth [8] | growth [9] | growth [10] | growth [11] | growth [12] | growth [13] | growth [14] | growth [15] | growth [16] | growth [17] | growth [18] | growth [19]
1 | COc1cc2cc(Oc3ccc(NC(=O)c4cccc(C(F)(F)F)c4)cc3)c(C)nc2cc1OC | 27.1% | 48.1% | 87.1% | 28.3% | 28.9% | 24.1% | 45.4% | 27.2% | 52.9% | 23.8% | 47.5% | 33.3% | 54% | 62.9% | 8.94% (active) | 60% | 44.9% | 16.1% | 
2 | COc1cc2c(Nc3ccc(-c4ccc(N)cc4)cc3)ncnc2c(OC)c1OC | 70.6% | 78.6% | 85.9% | 19.9% | 48.6% | 29.2% | 48% | 19.8% | 34.9% | 11% | 36.5% | 56.9% | 103% | 52.6% | -33.2% (active) | 17.5% | 43.8% | 13.8% | 
3 | CCCCN1C(=O)CC(SC2CC(=O)N(CCCC)C2=O)C1=O (stereo not drawn) | 97.9% | 104% | 106% | 108% |  | 119% | 112% | 102% | 103% | 118% |  | 108% | 122% | 101% | 109% | 105% | 98.6% | 113% | 97.8%
4 | COc1cc(C)ccc1Oc1nc(Nc2ccc(N3CCOCC3)cc2)ncc1NC(=O)Nc1cc(C(F)(F)F)cc(C(F)(F)F)c1 | 72% | 84.3% | 58.5% | 24.7% | 73.2% | 14.5% | 55% | 109% | 23.3% | 40.3% | 108% | 51.5% | -27.6% (active) | 49.7% | 60.2% | 65.6% | 84.3% | 73% | 
5 | O=C1/C(=C/c2ccc3c(c2)OCO3)SC(=S)N1C1c2ccccc2Oc2ccccc21 | 89.8% | 97.9% | 98.3% | 107% | 95.8% | 109% | 97.6% | 99.7% | 99.7% | 99.5% | 80.1% | 96% | 103% | 98.1% | 97.8% | 94.3% | 112% | 93.5% | 
6 | CN(C)CCN(Cc1ccccc1)c1ccc2ccccc2n1 | 97.6% | 111% | 88.4% | 96.9% | 96.7% | 95.6% | 93.9% | 89.5% | 107% | 93.4% | 96.5% | 87.2% | 105% | 103% | 88.5% | 106% | 98% | 91.3% | 
7 | COc1cc2cc(Oc3ccc(NC(=O)c4ccccc4)cc3)c(C)nc2cc1OC | 83.5% | 9.16% (active) | 43.8% | 94.8% | 7.6% (active) | 89.6% | 118% | 109% | 100% | 88.1% | 93.6% | 66% | 53.3% | 65.5% | 72.2% | 97.6% | 95.2% | 121% | 
8 | CC(=O)C1CCC2C3CC=C4CC(SC(=N)N)CCC4(C)C3CCC12C (stereo not drawn) | 61.8% | 56.6% | 82.5% | 16.7% | 61.5% | 47.5% | 48% | -100% (active) | 75.5% | -5.34% (active) | -6.9% (active) | 46.6% | 25.6% | 72% | 51.1% | 65.5% | 13.6% | 18.3% | 
